# Measurements as given in paper PMC7862700, “An all-to-all approach to the identification of sequence-specific readers for epigenetic DNA modifications on cytosine”.
# Tests used:
# Test in all cases: DAPPL (digital affinity profiling via proximity ligation, sequencing); 10 mM Tris-HCl pH 7.5, 50 mM NaCl, 1 mM DTT, 4% glycerol, room temperature, 30 min; GST-TFs on glutathione beads, 16-mer random dsDNA library, 0.1% formaldehyde crosslink after washing; high values mean tight binding
# FEV = target: T1, FEV (Homo sapiens, UniProt Q99581 1-238); conditions: protein: recombinant; tags: N-terminal GST; dsDNA, one strand shown
# T1 sequence: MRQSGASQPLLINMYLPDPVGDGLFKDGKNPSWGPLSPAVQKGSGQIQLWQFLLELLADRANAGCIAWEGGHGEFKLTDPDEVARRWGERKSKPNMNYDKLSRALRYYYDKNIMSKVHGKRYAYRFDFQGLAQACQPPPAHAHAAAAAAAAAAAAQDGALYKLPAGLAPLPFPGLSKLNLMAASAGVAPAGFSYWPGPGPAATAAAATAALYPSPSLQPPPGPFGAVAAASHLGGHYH
# Procedure, shortened: (§1)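 Human transcription factors fused to GST were expressed in yeast, captured on glutathione beads, given DNA barcodes and pooled with a GST-only negative control. Pools were incubated with 200 nmole of a 16-mer random double-stranded DNA library in Tris/NaCl/DTT/glycerol buffer at room temperature for 30 min. They were then washed, crosslinked with 0.1% formaldehyde, proximity-ligated (BsaI/T4 ligase, 1 h, 37 °C), PCR-amplified and sequenced on an Illumina NextSeq500. Binding signal is each 6-mer's read frequency for a factor divided by its frequency for the GST control.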
# ETV5 = ETV5 (Homo sapiens, UniProt P41161 1-510); conditions: protein: recombinant; tags: N-terminal GST; dsDNA, one strand shown
# Procedure, shortened: as §1
# HSF1 = HSF1 (Homo sapiens, UniProt Q00613 1-529); conditions: protein: recombinant; tags: N-terminal GST; chain copies: 3; dsDNA, one strand shown
# Procedure, shortened: as §1
# SPIC = target: T2, SPIC (Homo sapiens, UniProt Q8N5J4 1-248); conditions: protein: recombinant; tags: N-terminal GST; dsDNA, one strand shown
# T2 sequence: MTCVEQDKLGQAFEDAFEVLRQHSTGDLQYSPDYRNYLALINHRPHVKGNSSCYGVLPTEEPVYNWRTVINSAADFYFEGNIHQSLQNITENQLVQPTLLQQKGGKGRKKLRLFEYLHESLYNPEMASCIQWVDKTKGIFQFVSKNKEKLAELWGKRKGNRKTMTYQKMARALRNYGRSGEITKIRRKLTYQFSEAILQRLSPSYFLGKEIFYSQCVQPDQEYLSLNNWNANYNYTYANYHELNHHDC
# Procedure, shortened: as §1
# ELF4 = ELF4 (Homo sapiens, UniProt Q99607 1-663); conditions: protein: recombinant; tags: N-terminal GST; dsDNA, one strand shown
# Procedure, shortened: as §1
# ELK4 = target: T3, ELK4 (Homo sapiens, UniProt P28324-2 1-405); conditions: protein: recombinant; tags: N-terminal GST; dsDNA, one strand shown
# T3 sequence: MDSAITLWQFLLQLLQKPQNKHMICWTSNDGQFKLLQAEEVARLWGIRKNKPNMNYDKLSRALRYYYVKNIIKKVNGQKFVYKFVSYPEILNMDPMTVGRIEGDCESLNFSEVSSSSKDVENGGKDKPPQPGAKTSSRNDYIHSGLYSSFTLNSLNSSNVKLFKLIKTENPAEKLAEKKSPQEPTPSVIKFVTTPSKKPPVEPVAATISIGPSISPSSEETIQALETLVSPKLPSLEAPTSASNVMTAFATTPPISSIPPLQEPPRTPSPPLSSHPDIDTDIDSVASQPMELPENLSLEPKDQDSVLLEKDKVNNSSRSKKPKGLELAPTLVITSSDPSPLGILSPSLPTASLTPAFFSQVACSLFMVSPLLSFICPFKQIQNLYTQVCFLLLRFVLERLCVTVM
# Procedure, shortened: as §1
# ETV2 = target: T4, ETV2 (Homo sapiens, UniProt O00321 1-342); conditions: protein: recombinant; tags: N-terminal GST; dsDNA, one strand shown
# T4 sequence: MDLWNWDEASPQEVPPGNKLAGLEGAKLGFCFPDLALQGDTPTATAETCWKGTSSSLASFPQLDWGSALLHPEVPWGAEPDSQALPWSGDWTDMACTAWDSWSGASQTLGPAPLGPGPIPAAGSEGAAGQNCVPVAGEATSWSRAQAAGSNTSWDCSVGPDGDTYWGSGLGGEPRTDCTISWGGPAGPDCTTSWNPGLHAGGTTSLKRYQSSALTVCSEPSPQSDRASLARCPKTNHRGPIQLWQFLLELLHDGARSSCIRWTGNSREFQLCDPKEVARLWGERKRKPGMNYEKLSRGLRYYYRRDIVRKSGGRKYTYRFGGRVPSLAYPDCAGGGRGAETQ
# Procedure, shortened: as §1
# ELF3 = target: T5, ELF3 (Homo sapiens, UniProt P78545 1-371); conditions: protein: recombinant; tags: N-terminal GST; dsDNA, one strand shown
# T5 sequence: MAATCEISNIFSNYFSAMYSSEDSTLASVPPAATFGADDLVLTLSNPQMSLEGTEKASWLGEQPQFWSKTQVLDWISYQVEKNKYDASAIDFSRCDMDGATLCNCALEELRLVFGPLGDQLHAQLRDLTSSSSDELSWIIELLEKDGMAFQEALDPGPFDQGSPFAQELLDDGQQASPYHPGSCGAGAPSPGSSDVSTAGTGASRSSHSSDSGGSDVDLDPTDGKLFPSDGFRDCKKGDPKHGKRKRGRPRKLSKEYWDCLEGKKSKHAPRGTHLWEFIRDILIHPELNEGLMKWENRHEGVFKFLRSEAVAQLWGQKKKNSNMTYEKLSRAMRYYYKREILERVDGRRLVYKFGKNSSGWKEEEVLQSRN
# Procedure, shortened: as §1
# CRX = CRX (Homo sapiens, UniProt O43186 1-299); conditions: protein: recombinant; tags: N-terminal GST; dsDNA, one strand shown
# Procedure, shortened: as §1
# ETV1 = ETV1 (Homo sapiens, UniProt P50549 1-477); conditions: protein: recombinant; tags: N-terminal GST; dsDNA, one strand shown
# Procedure, shortened: as §1
# ERF = target: T6, ERF (Homo sapiens, UniProt P50548 1-548); conditions: protein: recombinant; tags: N-terminal GST; dsDNA, one strand shown
# T6 sequence: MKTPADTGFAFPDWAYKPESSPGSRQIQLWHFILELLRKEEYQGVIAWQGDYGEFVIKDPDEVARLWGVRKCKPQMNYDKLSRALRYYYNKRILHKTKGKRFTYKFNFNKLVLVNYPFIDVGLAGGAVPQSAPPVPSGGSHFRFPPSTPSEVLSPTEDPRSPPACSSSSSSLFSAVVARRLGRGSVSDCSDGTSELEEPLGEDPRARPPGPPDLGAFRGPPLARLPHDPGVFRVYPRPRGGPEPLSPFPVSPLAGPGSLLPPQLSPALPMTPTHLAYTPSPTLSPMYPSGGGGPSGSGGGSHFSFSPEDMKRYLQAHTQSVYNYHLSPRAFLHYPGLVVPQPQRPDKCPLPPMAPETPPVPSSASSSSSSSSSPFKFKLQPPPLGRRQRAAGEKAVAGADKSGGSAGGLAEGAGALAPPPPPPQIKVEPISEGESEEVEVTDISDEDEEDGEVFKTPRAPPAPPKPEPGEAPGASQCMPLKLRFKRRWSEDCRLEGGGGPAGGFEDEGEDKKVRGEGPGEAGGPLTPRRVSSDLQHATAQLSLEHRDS
# Procedure, shortened: as §1
# ETV3L = target: T7, ETV3L (Homo sapiens, UniProt Q6ZN32 1-361); conditions: protein: recombinant; tags: N-terminal GST; dsDNA, one strand shown
# T7 sequence: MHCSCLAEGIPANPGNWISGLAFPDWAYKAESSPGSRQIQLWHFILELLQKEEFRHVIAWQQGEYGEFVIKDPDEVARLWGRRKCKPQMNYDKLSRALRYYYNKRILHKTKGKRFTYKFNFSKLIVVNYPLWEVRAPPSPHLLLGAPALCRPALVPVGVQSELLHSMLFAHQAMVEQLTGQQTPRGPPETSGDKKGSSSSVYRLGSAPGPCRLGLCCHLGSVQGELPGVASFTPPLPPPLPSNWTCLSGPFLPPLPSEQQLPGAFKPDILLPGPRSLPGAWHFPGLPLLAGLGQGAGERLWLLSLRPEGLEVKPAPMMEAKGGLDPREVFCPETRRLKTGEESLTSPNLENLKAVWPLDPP
# Procedure, shortened: as §1
# ETS2 = target: T8, ETS2 (Homo sapiens, UniProt P15036 1-469); conditions: protein: recombinant; tags: N-terminal GST; dsDNA, one strand shown
# T8 sequence: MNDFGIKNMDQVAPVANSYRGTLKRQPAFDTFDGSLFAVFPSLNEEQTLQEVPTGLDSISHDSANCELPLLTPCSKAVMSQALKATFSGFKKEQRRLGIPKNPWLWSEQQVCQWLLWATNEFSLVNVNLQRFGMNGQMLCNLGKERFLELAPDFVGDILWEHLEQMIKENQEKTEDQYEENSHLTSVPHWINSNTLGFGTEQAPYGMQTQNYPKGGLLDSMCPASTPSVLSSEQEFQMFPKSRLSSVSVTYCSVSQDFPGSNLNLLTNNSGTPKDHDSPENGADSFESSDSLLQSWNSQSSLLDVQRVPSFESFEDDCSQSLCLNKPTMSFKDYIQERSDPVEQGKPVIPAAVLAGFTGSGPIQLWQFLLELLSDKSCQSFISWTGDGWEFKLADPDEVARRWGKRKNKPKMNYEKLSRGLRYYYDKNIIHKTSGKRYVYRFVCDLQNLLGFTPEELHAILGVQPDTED
# Procedure, shortened: as §1
# SPDEF = target: T9, SPDEF (Homo sapiens, UniProt O95238 1-335); conditions: protein: recombinant; tags: N-terminal GST; dsDNA, one strand shown
# T9 sequence: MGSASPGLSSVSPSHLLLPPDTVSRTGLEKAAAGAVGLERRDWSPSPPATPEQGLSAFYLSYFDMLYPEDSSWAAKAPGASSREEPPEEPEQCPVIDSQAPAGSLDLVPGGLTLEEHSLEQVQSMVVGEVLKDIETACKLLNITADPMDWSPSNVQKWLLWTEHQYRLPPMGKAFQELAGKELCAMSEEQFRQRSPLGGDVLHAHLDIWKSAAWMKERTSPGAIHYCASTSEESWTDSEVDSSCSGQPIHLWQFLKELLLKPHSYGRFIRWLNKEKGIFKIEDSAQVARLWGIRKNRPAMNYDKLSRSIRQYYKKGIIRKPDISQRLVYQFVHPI
# Procedure, shortened: as §1
# ETV7 = target: T10, ETV7 (Homo sapiens, UniProt Q9Y603 1-341); conditions: protein: recombinant; tags: N-terminal GST; dsDNA, one strand shown
# T10 sequence: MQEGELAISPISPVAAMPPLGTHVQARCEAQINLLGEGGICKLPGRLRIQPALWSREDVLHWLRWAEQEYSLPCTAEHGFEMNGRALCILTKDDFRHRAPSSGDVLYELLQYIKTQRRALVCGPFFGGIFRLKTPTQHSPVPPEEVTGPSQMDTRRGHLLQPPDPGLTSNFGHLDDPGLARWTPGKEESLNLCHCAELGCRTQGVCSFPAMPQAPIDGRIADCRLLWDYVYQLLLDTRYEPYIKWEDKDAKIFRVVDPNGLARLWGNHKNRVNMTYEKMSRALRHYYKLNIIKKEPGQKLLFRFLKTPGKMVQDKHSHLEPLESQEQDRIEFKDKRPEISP
# Procedure, shortened: as §1
# ELF5 = target: T11, ELF5 (Homo sapiens, UniProt Q9UKW6-2 1-255); conditions: protein: recombinant; tags: N-terminal GST; dsDNA, one strand shown
# T11 sequence: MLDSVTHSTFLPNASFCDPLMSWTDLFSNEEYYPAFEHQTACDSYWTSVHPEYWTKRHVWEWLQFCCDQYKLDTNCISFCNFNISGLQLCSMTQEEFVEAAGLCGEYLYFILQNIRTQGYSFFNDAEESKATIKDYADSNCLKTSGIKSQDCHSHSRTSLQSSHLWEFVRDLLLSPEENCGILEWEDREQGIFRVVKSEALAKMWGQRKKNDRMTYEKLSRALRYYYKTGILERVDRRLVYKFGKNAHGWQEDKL
# Procedure, shortened: as §1
# ETV3 = target: T12, ETV3 (Homo sapiens, UniProt P41162-2 1-143); conditions: protein: recombinant; tags: N-terminal GST; dsDNA, one strand shown
# T12 sequence: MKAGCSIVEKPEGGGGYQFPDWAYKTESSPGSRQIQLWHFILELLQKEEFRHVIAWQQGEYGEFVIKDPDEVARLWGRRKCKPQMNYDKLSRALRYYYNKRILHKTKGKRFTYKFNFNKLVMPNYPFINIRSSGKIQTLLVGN
# Procedure, shortened: as §1
# ETV6 = ETV6 (Homo sapiens, UniProt P41212 1-452); conditions: protein: recombinant; tags: N-terminal GST; dsDNA, one strand shown
# Procedure, shortened: as §1
# Chain of ETV6 (P41212 whole entry): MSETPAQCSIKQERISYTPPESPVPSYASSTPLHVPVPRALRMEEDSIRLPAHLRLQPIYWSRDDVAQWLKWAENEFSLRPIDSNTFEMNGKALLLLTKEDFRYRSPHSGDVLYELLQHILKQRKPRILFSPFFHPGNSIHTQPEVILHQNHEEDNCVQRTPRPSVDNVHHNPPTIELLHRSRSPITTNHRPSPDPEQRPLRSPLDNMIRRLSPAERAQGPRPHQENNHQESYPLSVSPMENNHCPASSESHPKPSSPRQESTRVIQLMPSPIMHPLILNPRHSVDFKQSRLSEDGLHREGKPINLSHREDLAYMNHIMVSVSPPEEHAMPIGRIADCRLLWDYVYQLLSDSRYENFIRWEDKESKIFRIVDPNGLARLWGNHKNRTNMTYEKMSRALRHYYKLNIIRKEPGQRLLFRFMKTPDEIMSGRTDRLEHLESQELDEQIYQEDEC
# Chain of ELF4 (Q99607 whole entry): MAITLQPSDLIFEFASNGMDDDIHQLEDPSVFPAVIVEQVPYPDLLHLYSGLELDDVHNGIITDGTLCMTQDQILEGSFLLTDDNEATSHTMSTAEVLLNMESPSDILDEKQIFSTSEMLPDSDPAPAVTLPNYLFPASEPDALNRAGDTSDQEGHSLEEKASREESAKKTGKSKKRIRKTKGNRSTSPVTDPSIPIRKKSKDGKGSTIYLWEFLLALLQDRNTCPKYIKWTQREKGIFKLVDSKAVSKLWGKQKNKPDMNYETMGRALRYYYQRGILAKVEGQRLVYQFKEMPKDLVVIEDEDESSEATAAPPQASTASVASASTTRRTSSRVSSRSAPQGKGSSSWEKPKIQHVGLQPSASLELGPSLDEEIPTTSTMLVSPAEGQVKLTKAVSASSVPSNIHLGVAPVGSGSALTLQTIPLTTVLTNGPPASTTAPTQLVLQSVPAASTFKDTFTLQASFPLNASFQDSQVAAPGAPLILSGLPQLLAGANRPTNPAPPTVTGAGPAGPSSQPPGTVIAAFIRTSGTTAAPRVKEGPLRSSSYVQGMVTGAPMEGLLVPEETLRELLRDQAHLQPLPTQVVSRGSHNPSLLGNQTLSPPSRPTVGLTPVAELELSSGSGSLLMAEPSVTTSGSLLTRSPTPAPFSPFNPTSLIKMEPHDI
# Chain of HSF1 (Q00613 whole entry): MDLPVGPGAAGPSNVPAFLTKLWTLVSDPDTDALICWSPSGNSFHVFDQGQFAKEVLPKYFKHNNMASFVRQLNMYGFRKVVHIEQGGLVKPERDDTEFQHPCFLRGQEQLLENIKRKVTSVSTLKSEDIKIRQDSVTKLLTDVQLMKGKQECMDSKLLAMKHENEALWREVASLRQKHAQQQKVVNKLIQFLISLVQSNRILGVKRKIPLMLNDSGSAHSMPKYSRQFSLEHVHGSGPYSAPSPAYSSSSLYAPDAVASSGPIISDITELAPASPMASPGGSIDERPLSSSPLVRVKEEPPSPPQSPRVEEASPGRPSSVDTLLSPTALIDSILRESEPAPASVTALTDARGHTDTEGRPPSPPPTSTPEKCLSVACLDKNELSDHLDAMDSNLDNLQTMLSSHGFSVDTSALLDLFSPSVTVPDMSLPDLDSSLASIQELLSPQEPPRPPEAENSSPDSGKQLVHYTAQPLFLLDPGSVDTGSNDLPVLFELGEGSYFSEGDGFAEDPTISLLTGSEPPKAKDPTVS
# Chain of ETV5 (P41161 whole entry): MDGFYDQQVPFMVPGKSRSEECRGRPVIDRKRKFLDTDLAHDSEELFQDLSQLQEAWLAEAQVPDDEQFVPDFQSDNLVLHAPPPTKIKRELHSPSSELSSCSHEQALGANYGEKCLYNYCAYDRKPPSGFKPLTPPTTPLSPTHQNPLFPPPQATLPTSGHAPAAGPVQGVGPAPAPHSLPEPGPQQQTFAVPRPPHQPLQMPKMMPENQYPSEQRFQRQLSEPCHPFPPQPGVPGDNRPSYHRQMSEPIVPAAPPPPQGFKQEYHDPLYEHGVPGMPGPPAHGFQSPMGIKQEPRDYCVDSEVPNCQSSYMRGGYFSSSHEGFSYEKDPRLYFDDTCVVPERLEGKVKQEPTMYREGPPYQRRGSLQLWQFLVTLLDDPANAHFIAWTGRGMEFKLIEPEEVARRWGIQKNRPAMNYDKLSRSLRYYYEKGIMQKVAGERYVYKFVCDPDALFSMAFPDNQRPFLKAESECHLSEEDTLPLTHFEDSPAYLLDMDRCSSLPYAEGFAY
# Chain of CRX (O43186 whole entry): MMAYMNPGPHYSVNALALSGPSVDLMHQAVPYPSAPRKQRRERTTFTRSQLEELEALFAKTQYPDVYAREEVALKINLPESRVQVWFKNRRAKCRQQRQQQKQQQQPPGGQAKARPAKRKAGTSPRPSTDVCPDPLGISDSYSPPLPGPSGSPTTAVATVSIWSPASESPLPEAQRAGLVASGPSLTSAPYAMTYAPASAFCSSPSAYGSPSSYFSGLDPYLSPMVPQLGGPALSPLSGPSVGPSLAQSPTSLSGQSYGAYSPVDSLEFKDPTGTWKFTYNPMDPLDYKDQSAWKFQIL
# Chain of ETV1 (P50549 whole entry): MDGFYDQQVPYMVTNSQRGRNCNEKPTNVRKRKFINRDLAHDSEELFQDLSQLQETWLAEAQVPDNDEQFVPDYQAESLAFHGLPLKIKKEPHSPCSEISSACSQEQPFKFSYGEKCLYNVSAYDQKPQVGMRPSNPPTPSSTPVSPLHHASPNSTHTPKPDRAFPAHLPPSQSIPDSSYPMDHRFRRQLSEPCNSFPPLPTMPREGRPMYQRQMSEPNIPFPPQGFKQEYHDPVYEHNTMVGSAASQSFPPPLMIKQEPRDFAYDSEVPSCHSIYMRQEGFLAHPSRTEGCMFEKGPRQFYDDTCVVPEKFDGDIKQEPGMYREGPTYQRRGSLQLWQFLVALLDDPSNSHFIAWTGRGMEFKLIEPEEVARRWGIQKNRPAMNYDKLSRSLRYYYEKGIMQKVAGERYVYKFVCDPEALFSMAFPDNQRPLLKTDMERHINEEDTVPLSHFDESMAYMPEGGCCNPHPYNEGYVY
sequence,measurement,setting,value
ACTAAT,binding signal,FEV,"1.19 fold enrichment (6-mer frequency, TF over GST control)"
same,binding signal,ETV5,"1.3 fold enrichment (6-mer frequency, TF over GST control)"
same,binding signal,HSF1,"1.81 fold enrichment (6-mer frequency, TF over GST control)"
same,binding signal,SPIC,"1.46 fold enrichment (6-mer frequency, TF over GST control)"
same,binding signal,ELF4,"1.36 fold enrichment (6-mer frequency, TF over GST control)"
same,binding signal,ELK4,"1.24 fold enrichment (6-mer frequency, TF over GST control)"
same,binding signal,ETV2,"1.38 fold enrichment (6-mer frequency, TF over GST control)"
same,binding signal,ELF3,"1.33 fold enrichment (6-mer frequency, TF over GST control)"
same,binding signal,CRX,"2.71 fold enrichment (6-mer frequency, TF over GST control)"
same,binding signal,ETV1,"1.3 fold enrichment (6-mer frequency, TF over GST control)"
same,binding signal,ERF,"1.27 fold enrichment (6-mer frequency, TF over GST control)"
same,binding signal,ETV3L,"1.24 fold enrichment (6-mer frequency, TF over GST control)"
same,binding signal,ETS2,"1.28 fold enrichment (6-mer frequency, TF over GST control)"
same,binding signal,SPDEF,"1.21 fold enrichment (6-mer frequency, TF over GST control)"
same,binding signal,ETV7,"1.45 fold enrichment (6-mer frequency, TF over GST control)"
same,binding signal,ELF5,"1.27 fold enrichment (6-mer frequency, TF over GST control)"
same,binding signal,ETV3,"1.12 fold enrichment (6-mer frequency, TF over GST control)"
same,binding signal,ETV6,"1.31 fold enrichment (6-mer frequency, TF over GST control)"
